Inhibition data for seven molecules are collected here from ChEMBL document CHEMBL1961873, “Compounds: GSK PKIS; Assays: Nanosyn kinase panel” (2012).

In test [1] the target is Dual specificity protein kinase CLK3 (Homo sapiens) (UniProt P49761). The settings on record: at 1 µM.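 Note: each value is the mean inhibition of CLK3.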
Test [2] deals with Dual specificity tyrosine-phosphorylation-regulated kinase 1A (Homo sapiens) (UniProt Q13627). The settings on record: at 0.1 µM.
Test [3] shares this target. As to conditions: at 1 µM.
The target of test [4] is Dual specificity tyrosine-phosphorylation-regulated kinase 1B (Homo sapiens) (UniProt Q9Y463). The settings on record: at 0.1 µM.
Test [5] shares this target. The settings on record: at 1 µM.
In test [6] the target is T1, Dual specificity tyrosine-phosphorylation-regulated kinase 2 (Homo sapiens) (UniProt Q92630).
T1 sequence (whole entry): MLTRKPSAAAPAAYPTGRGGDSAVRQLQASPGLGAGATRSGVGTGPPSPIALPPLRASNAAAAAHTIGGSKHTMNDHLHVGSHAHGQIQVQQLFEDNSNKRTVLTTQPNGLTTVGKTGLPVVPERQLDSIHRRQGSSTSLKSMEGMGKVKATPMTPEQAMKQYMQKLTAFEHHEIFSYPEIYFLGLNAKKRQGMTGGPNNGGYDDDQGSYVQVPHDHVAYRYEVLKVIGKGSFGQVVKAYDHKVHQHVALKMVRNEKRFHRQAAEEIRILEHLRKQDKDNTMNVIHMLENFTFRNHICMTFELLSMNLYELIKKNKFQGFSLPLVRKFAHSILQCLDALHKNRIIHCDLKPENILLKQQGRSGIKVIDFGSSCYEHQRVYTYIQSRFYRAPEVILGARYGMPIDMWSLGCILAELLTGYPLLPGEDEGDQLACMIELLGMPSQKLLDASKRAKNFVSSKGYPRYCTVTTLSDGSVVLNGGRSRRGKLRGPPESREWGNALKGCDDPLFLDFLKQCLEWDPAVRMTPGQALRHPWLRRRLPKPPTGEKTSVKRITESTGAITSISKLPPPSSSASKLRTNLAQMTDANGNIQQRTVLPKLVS
The settings on record: at 0.1 µM.

Test [7] addresses T1, Dual specificity tyrosine-phosphorylation-regulated kinase 2 (Homo sapiens). The settings on record: at 1 µM.
Test [8] addresses Glycogen synthase kinase-3 alpha (Homo sapiens) (UniProt P49840). The settings on record: at 0.1 µM.
Test [9] has the same target. As to conditions: at 1 µM.
The target in test [10] is Glycogen synthase kinase-3 beta (Homo sapiens) (UniProt P49841). The settings on record: at 0.1 µM.
For test [11] the target is unchanged. The settings on record: at 1 µM.
The target of test [12] is Homeodomain-interacting protein kinase 1 (Homo sapiens) (UniProt Q86Z02). The settings on record: at 0.1 µM.
Test [13] has the same target. The settings on record: at 1 µM.
The target in test [14] is T2, Homeodomain-interacting protein kinase 4 (Homo sapiens) (UniProt Q8NE63).
T2 sequence (whole entry): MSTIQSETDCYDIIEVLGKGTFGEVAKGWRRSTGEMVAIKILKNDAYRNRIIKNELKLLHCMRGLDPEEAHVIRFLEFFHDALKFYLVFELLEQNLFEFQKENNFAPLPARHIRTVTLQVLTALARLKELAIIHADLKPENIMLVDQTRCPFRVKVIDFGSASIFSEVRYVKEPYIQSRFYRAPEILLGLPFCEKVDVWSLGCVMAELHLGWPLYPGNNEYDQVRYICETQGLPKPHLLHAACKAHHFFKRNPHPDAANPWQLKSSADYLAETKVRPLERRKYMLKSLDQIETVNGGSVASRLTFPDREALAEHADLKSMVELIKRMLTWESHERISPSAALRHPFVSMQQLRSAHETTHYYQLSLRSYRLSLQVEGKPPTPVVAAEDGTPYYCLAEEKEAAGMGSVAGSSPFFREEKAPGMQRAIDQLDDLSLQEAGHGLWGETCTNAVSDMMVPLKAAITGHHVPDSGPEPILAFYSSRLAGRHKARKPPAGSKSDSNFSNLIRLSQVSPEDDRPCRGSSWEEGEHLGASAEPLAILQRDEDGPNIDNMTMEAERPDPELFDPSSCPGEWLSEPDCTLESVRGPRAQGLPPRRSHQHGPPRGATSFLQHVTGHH
As to conditions: at 0.1 µM.

Test [15] deals with T2, Homeodomain-interacting protein kinase 4 (Homo sapiens). The settings on record: at 1 µM.
Test [16] has as its target Mitogen-activated protein kinase 9 (Homo sapiens) (UniProt P45984). The settings on record: at 0.1 µM.
Test [17] has the same target. The settings on record: at 1 µM.
The target of test [18] is Mitogen-activated protein kinase 1 (Homo sapiens) (UniProt P28482). As to conditions: at 0.1 µM.
The target is the same in test [19]. The settings on record: at 1 µM.
Test [20] deals with Mitogen-activated protein kinase 3 (Homo sapiens) (UniProt P27361). As to conditions: at 0.1 µM.

In general, inhibition refers to the drop in the measured response relative to a control, in per cent.

Homeodomain-interacting protein kinase 1 (Homo sapiens), sequence (Q86Z02 whole entry, looked up): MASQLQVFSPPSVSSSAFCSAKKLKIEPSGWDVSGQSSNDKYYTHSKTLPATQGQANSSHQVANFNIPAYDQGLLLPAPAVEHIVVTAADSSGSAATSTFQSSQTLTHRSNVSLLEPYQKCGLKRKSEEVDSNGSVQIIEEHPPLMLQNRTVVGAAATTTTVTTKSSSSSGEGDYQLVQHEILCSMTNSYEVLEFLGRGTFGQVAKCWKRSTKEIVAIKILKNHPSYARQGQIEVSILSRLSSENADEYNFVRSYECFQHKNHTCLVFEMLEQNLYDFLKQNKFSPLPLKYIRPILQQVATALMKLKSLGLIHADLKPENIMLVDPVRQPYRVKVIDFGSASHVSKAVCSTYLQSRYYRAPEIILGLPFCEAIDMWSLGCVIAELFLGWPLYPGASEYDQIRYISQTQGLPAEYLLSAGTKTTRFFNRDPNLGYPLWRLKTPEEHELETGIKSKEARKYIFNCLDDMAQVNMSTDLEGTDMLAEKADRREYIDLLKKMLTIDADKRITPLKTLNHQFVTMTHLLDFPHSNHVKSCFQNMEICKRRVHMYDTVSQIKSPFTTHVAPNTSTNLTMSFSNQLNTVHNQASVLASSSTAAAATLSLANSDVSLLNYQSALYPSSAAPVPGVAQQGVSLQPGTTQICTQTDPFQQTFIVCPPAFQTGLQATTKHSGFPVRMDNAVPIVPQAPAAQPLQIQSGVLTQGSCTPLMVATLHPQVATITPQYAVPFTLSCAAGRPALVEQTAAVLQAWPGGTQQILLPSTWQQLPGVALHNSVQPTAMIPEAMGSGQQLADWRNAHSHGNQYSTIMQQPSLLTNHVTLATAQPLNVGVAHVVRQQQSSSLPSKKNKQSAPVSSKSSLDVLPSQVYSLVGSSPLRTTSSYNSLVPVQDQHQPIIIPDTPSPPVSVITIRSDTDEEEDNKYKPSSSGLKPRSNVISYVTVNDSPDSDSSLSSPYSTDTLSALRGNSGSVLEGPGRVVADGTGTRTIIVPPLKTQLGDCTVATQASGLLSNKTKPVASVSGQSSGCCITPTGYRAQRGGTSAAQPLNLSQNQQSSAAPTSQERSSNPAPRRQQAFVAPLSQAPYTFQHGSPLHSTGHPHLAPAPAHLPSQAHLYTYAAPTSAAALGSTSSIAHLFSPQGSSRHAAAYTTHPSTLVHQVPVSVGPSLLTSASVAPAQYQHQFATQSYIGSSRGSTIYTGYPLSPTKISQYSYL
Dual specificity tyrosine-phosphorylation-regulated kinase 1B (Homo sapiens), sequence (Q9Y463 whole entry, looked up): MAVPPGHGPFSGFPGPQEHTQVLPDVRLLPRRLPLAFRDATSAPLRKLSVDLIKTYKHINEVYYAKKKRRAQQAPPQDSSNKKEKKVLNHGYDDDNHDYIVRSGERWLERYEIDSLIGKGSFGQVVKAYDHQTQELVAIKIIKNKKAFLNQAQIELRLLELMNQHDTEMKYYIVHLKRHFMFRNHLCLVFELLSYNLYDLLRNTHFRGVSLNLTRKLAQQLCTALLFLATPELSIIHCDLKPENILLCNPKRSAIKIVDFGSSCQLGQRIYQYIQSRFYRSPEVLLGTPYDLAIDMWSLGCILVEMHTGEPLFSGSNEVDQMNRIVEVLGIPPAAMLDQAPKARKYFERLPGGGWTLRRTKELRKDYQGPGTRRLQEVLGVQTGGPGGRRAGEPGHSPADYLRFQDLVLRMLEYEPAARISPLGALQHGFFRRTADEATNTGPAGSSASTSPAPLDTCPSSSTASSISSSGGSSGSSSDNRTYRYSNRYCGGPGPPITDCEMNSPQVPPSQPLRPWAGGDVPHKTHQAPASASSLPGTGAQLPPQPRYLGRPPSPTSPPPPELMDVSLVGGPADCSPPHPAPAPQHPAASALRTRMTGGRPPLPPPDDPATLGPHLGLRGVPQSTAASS
Mitogen-activated protein kinase 9 (Homo sapiens), sequence (P45984 whole entry, looked up): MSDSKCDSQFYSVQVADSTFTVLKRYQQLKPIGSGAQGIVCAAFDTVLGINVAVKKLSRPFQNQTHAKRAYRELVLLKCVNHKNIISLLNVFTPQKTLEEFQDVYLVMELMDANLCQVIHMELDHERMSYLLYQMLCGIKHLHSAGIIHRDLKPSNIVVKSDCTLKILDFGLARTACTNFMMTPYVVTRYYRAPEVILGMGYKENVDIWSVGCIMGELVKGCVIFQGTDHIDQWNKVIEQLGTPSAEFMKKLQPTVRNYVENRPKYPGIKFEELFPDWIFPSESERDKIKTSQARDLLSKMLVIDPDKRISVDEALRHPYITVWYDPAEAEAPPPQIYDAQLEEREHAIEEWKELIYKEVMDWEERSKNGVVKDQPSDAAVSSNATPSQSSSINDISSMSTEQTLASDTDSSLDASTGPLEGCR
Dual specificity protein kinase CLK3 (Homo sapiens), sequence (P49761 whole entry, looked up): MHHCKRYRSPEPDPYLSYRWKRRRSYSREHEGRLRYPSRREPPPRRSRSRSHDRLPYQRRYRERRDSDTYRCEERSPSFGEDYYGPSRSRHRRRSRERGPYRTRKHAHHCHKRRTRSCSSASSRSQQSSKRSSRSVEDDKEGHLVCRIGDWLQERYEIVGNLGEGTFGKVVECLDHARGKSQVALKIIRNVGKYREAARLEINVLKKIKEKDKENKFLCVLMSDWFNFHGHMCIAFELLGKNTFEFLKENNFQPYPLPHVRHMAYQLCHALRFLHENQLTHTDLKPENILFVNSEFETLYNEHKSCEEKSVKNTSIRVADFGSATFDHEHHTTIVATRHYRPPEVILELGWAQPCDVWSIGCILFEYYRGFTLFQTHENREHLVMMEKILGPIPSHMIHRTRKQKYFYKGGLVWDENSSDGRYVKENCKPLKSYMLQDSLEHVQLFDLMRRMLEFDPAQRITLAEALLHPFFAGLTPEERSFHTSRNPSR
Mitogen-activated protein kinase 1 (Homo sapiens), sequence (P28482 whole entry): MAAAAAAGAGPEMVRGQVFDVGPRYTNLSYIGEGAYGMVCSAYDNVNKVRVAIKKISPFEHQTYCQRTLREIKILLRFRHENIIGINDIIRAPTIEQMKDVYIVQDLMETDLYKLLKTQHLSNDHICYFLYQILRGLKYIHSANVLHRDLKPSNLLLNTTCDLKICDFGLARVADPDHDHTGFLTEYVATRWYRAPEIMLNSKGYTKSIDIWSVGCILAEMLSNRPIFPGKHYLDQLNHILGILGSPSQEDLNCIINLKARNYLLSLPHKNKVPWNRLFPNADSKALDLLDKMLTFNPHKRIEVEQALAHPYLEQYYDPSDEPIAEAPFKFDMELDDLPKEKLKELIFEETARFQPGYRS
Glycogen synthase kinase-3 alpha (Homo sapiens), sequence (P49840 2-483 limits assumed): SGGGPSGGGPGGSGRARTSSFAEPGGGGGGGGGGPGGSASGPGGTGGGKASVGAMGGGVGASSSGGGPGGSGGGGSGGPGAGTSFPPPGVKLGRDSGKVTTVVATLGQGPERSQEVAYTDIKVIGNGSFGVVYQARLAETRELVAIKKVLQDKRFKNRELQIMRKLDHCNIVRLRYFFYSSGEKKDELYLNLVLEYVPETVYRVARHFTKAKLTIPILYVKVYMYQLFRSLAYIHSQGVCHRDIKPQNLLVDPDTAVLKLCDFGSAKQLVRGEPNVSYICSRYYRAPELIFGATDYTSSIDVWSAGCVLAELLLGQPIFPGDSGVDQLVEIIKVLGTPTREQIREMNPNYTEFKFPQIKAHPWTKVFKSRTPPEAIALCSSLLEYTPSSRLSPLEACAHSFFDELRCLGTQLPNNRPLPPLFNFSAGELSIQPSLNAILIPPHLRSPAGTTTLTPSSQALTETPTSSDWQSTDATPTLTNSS
Glycogen synthase kinase-3 beta (Homo sapiens), sequence (P49841 whole entry, looked up): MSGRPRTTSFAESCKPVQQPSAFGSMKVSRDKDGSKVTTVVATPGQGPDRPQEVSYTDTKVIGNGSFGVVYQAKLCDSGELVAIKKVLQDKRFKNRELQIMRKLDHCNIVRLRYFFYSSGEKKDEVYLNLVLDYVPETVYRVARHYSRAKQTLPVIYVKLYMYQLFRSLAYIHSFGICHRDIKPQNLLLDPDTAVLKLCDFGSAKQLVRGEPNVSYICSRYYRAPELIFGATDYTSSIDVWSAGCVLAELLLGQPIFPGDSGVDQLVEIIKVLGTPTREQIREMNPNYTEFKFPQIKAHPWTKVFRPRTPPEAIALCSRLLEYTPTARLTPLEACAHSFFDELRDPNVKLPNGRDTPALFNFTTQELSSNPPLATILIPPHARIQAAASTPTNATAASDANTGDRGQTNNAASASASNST
Mitogen-activated protein kinase 3 (Homo sapiens), sequence (P27361 whole entry): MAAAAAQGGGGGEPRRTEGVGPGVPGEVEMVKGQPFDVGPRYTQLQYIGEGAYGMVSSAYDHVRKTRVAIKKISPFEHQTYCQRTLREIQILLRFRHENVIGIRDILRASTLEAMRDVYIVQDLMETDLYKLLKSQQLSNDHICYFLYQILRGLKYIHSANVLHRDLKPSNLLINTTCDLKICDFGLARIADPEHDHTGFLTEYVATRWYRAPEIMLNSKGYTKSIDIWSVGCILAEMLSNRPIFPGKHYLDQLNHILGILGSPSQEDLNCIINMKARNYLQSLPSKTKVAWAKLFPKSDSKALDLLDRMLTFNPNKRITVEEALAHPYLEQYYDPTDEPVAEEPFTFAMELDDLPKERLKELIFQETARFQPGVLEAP

Regarding `C#Cc1cccc(Nc2ncnc3ccc(OCCCCNCCS(C)(=O)=O)cc23)c1`, the inhibition in test [1] was -1.87%; in test [2], 0.92%; in test [3], 4.86%; in [4] it was -2.75%; in test [5] it was -1.25%; in test [6], 2.91%. The inhibition in test [7] is 7.08%; in [8], -0.41%; in test [9], 1.81%; in test [10], -0.71%; in [11], 1.89%; in test [12], -3.09%. Besides, the inhibition in test [13] is -1.22%; in test [14] it was 4.39%; in [15] it was 24.9%; in test [16], 3.91%; in [17], 4.58%; in test [18] it was 5.06%. The inhibition in test [19] amounted to 5.46%; in test [20], 4.38%.

For `NC(=O)c1ccc(Oc2nccc(-c3c(-c4ccc(F)cc4)ncn3C3CCNCC3)n2)cc1`, the inhibition in test [1] is 1.67%; in test [2] it was 3.41%; in test [3], 5.23%; in test [4], 0.33%; in test [5], -0.41%; in [6] it was 4.43%. Further, the inhibition in test [7] came out at 9.4%; in test [8], 2.18%; in [9], 3.39%; in test [10] it was 2.57%; in test [11] it was 3.17%; in [12], 0.03%. Further, the inhibition in test [13] is 2.53%; in [14], 0.33%; in test [15], 0.25%; in test [18], 5.21%; in test [19] it was 6.64%; in test [20], 3.78%.

For `Fc1ccc(-c2ncn(C3CCNCC3)c2-c2ccnc(Oc3ccc(Oc4ccccc4)cc3)n2)cc1`, the inhibition is 1.21% in test [1]; 2.96% in [2]; 3.95% in test [3]; -0.87% in [4]; 0.42% in test [5]; 4.61% in test [6]. Moreover, the inhibition in test [7] was 7.67%; in [8], 2.97%; in [9], 2.77%; in test [10], 2.21%; in test [11] it was 3.65%; in test [12], -1.61%. Also, the inhibition in [13] is 2.08%; in [14] it was -0.8%; in test [15] it was 0.79%; in [18], 5.58%; in [19] it was 9.79%; in test [20], 3.67%.

Regarding `FC(F)(F)c1cccc(Nc2nccc(-c3cnn4nc(-c5ccccc5)ccc34)n2)c1`, the inhibition was found to be 6.92% in test [1]; 1.59% in test [2]; 8.11% in test [3]; 0.33% in test [4]; 8.12% in test [5]; 1.14% in test [6]. Moreover, the inhibition in test [7] worked out at 0.09%; in test [8] it was 23.5%; in [9] it was 67.8%; in [12], 7.68%; in test [13] it was 51.8%; in [14], 6.64%. The inhibition is 35.8% in test [15]; -0.53% in test [16]; -1.92% in test [17]; 4.13% in test [18]; 3.46% in [19]; 0.87% in test [20].

With `Fc1ccc(-c2c(-c3ccncc3)nc3n2CCS3)cc1`, the inhibition in [1] was -1.56%; in test [2] it was -1.74%; in [3] it was 0.34%; in test [4], -4.54%; in test [5] it was -2.54%; in [6], 1.26%. Also, the inhibition in test [7] was 1.86%; in test [8], -2.59%; in test [9], 1.28%; in test [10] it was -2.25%; in test [11] it was 3.12%; in test [12], -3.99%. The inhibition in [13] was 4.73%; in [14], -1.11%; in test [15], 5.51%; in test [16], 2.29%; in test [17], 4.26%; in test [18], 2.87%. For the same molecule, the values for the inhibition in test [19] and in test [20] were 3.3% and 2.96%, respectively.

Consider `COc1cccc(/C=N/Nc2ncnc3c2cnn3-c2cccc(OC)c2)c1`, for which the inhibition in [1] was 1.67%; in test [2], 3.1%; in test [3], 7.79%; in test [4], -0.79%; in [5], 2.23%; in test [6] it was 2.19%. The inhibition was 6.04% in test [7]; 14.8% in test [8]; 58.1% in test [9]; 10.3% in [10]; 51.1% in test [11]; -1.82% in test [12]. The inhibition in test [13] was 2.63%; in [14] it was 0.49%; in test [15], 4.13%; in test [16], 3.29%; in test [17] it was 5.5%; in test [18], 5.68%. In test [20], the inhibition was found to be 3.77%.

Consider `C/C(Nc1ccc(S(N)(=O)=O)cc1)=C1/C(=O)Nc2ccccc21`, for which the inhibition is 1.28% in test [1]; 3.02% in test [2]; 11.5% in test [3]; 2.13% in test [4]; 12.7% in [5]; -1.67% in test [6]. The inhibition is 3.79% in [7]; 1.25% in test [8]; 7.04% in test [9]; 1.17% in test [10]; 9.04% in [11]; -1.51% in test [12]. Moreover, the inhibition was -1.35% in [13]; 0.16% in test [14]; 2.56% in [15]; -3.47% in test [16]; 3.67% in test [17]; 3.1% in [18]. Besides, the inhibition was -2.06% in test [19] and 2.55% in test [20].
